Where “and” joins values, the source holds several entries; their conditions need not be identical. Equal entries are not always repeated. Inconclusive results are not listed. Calls of active or inactive are those of the source. Calls follow the shape of the dose curve; as a rule, active = well fitted curve in the direction sought with a large enough effect; inconclusive = small, poorly fitted or top-dose-only effect, or another doubt; inactive = no such curve, though single readings can be large or run the other way.
Experiment: qHTS Assay for Identifying Gametocytocidal Compounds (AID 743244);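 as to max response: actives lower the fluorescent signal which means gametocytes are killed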
Details: P. falciparum 3D7 stage III-V gametocytes, alamarBlue, 72 h; max response: stronger effect = lower value
Summary of the method: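 In this qHTS viability screen, late-stage 3D7 gametocytes are incubated with compound for 72 h, then with alamarBlue for 24 h; reduced resorufin fluorescence marks killing.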
In the case of `CC(=O)Nc1c(I)cc(I)c(C(=O)O)c1I`, the max response is reported as 44.8% (inactive).
In the case of `CCCSS/C(CCO)=C(\C)N(C=O)Cc1cnc(C)nc1N`, the max response is reported as 2.02% (inactive).
In the case of `O=C1c2ccccc2C(=O)C1c1ccccc1`, the max response is reported as 1.91% (inactive).
For `OCc1ccccc1O`, the max response was 23.6% (inactive).
With `COc1cc(-c2ccc(=O)[nH]n2)ccc1OC(F)F` the max response was -3.31% (inactive).
With `COc1cc(/C=C/C(=O)O[C@H]2CC[C@]34C[C@]35CC[C@]3(C)[C@@H]([C@H](C)CCC=C(C)C)CC[C@@]3(C)[C@@H]5CC[C@H]4C2(C)C)ccc1O` the max response was -6.26% (inactive) and 0.13% (inactive).
With `CCN(CC)C(=O)N1CCN(C)CC1` the max response was 0.149% (inactive).
In the case of `COc1cc(C(=S)N2CCOCC2)cc(OC)c1OC`, the max response is reported as 7.8% (inactive).
For `CC(Cc1cccc(C(F)(F)F)c1)NCCOC(=O)c1ccccc1` (configuration not stated), the max response was 8% (inactive).
With `CC(=O)OCC(=O)[C@@]1(OC(C)=O)[C@@H](C)C[C@H]2[C@@H]3C[C@H](F)C4=CC(=O)C=C[C@]4(C)[C@@]3(F)[C@@H](O)C[C@@]21C` the max response was 29% (inactive).
For `NC(=O)c1cc[n+](CC2=C(C(=O)[O-])N3C(=O)[C@@H](NC(=O)Cc4cccs4)[C@H]3SC2)cc1`, the max response was 1.11% (inactive).
In the case of `C#C[C@]1(OC(C)=O)CC[C@H]2[C@@H]3CCC4=C[C@@H](OC(C)=O)CC[C@@H]4[C@H]3CC[C@@]21C`, the max response is reported as -2.21% (inactive) and -10.1% (inactive).
For `NC(=O)CC[C@@H]1NC(=O)[C@H](Cc2ccccc2)NC(=O)[C@H](Cc2ccc(O)cc2)NC(=O)CCSSC[C@@H](C(=O)N2CCC[C@H]2C(=O)N[C@@H](CCCN=C(N)N)C(=O)NCC(N)=O)NC(=O)[C@H](CC(N)=O)NC1=O`, the max response was 1.03% (inactive) and -0.48% (inactive).
With `Cc1cc(O)c(C(C)C)cc1Cl` the max response was -3.92% (inactive).
With `CCCCS(=O)(=O)N[C@@H](Cc1ccc(OCCCCC2CCNCC2)cc1)C(=O)O` the max response was 3.65% (inactive).
For `O=C(Nc1ccc(Cl)c(Cl)c1)C1CC1`, the max response was 14% (inactive).
In the case of `CC[N+](CC)(CCNC(=O)C(=O)NCC[N+](CC)(CC)Cc1ccccc1Cl)Cc1ccccc1Cl`, the max response is reported as 15.6% (inactive).
With `COc1cc2c(cc1OC)C(=O)C(CC1CCN(Cc3ccccc3)CC1)C2` (configuration not stated) the max response was 3.63% (inactive).
With `CCOC(=O)n1ccn(C)c1=S` the max response was 21.8% (inactive).
For `CCOc1ccc(Cc2nccc3cc(OCC)c(OCC)cc23)cc1OCC`, the max response was 10.4% (inactive).
For `Cc1c(C(N)=O)cc([N+](=O)[O-])cc1[N+](=O)[O-]`, the max response was -0.173% (inactive).
In the case of `NCCCC[C@H](N[C@@H](CCc1ccccc1)C(=O)O)C(=O)N1CCC[C@H]1C(=O)O`, the max response is reported as -3.1% (inactive).
In the case of `CC(=O)Oc1ccc2c(c1)CC[C@@H]1[C@@H]2CC[C@]2(C)[C@@H](O)CC[C@@H]12`, the max response is reported as 0.116% (inactive).
In the case of `Cc1ncc(CSSCc2cnc(C)c(O)c2CO)c(CO)c1O`, the max response is reported as -2.24% (inactive).
In the case of `O=C1OC2(c3ccc(O)cc3Oc3cc(O)ccc32)c2ccccc21`, the max response is reported as -13.2% (inactive) and 24.2% (inactive).
For `CN1CCC(=C2c3ccccc3Sc3ccccc32)CC1`, the Potency was 15.8 µM (active).
For `O=C(Nc1ccc(Oc2ccc(Cl)cc2)c(Cl)c1)c1cc(I)cc(I)c1O`, the max response was -9.6% (inactive).
For `CN(C(=O)CN(CCO)CC(=O)N(C)C(C)(C)Cc1ccccc1)C(C)(C)Cc1ccccc1`, the max response was -1.55% (inactive).
For `CCCCCCCCCCCCCCCC[N+](C)(C)CCN(Cc1ccc(OC)cc1)c1ncccn1`, the Potency was 7.08 µM (active).
In the case of `Cc1cc(N)c2cc(NC(=O)Nc3ccc4nc(C)cc(N)c4c3)ccc2n1`, the max response is reported as -2.17% (inactive).
In the case of `CN=C(NC#N)Nc1ccc(C2=NNC(=O)CC2C)cc1` (configuration not stated), the max response is reported as -3.79% (inactive).
For `OC[C@@H](O)[C@@H](O[C@@H]1O[C@H](CO)[C@H](O)[C@H](O)[C@H]1O)[C@H](O)[C@@H](O)CO`, the max response was 9.4% (inactive).
With `CCCCOc1ccc(OCCCN2CCOCC2)cc1` the max response was 1.4% (inactive).
With `NC[C@H]1O[C@H](O[C@H]2[C@H](O)[C@@H](O[C@H]3O[C@H](CO)[C@@H](O)[C@H](N)[C@H]3O)[C@H](N)C[C@@H]2N)[C@H](N)[C@@H](O)[C@@H]1O` the max response was -18.8% (inactive) and 4.69% (inactive).
With `CNCC[C@@H](Oc1ccccc1C)c1ccccc1` the max response was -11.3% (inactive).
For `O=C(OCCOCCO)c1ccccc1Nc1cccc(C(F)(F)F)c1`, the max response was 12.2% (inactive).
With `CCCCC(=O)O[C@]1(C(=O)CO)CC[C@H]2[C@@H]3CCC4=CC(=O)CC[C@]4(C)[C@H]3[C@@H](O)C[C@@]21C` the max response was 5.31% (inactive).

Reference: PubChem BioAssay (NCATS)
% is scaled to controls: 0 for no effect and ±100 for the full control effect; potency is read from the fitted curve at half-maximal effect.
